According to the OligoGym collection:

Legend:
Assay in all cases: pooled miR-30 sensor sort-seq; sequence = guide strand
Settings in all cases: shRNA
LCN1 = molecular target: LCN1
LCE2C = molecular target: LCE2C
LASS1 = molecular target: LASS1
LASP1 = molecular target: LASP1
LARP1B = molecular target: LARP1B
LIPA = molecular target: LIPA
LONP1 = molecular target: LONP1
LRDD = molecular target: LRDD
LRRC15 = molecular target: LRRC15
LTA4H = molecular target: LTA4H
LRRC45 = molecular target: LRRC45
LRRC8D = molecular target: LRRC8D
LSG1 = molecular target: LSG1
Also: reference of the scale not given here.

Sequence TTGTTCTTGGGGTCTCTGCCCA has a sensor-assay potency score (higher = more potent) (LCN1) of -0.515.

AGCAAGAAGAGACTGCAGGGAA gave a sensor-assay potency score (higher = more potent) (LCE2C) of -0.624.

With TCACTCTCACAGCAGTCGGGGC the sensor-assay potency score (higher = more potent) (LCE2C) was -1.13.

In the case of TAGGCACTGTAGCTCCAGCTGC, the sensor-assay potency score (higher = more potent) (LASS1) is reported as -1.01.

TTTATGCCAGAACTTATCCAGA was tested, and the sensor-assay potency score (higher = more potent) (LASP1) was -1.03.

In the case of ATGTTCAGTGTCATCTTGCAGG, the sensor-assay potency score (higher = more potent) (LASP1) is reported as -1.2.

AAACTTCCAAGCGCTCTCGGGC was tested, and the sensor-assay potency score (higher = more potent) (LASS1) was -0.904.

For TTATATTACTGATCTGGTCCTG, the sensor-assay potency score (higher = more potent) (LASP1) was 0.57.

In the case of TAGTCGGTGCCAAACAGCAGGT, the sensor-assay potency score (higher = more potent) (LASS1) is reported as -1.18.

For ACACTTGGGAGGACACTTGGGA, the sensor-assay potency score (higher = more potent) (LCE2C) was 0.0104.

Work on TACACGATCTTGCCGCACCGGG yielded a sensor-assay potency score (higher = more potent) (LASP1) of -1.34.

In the case of TATATTACTGATCTGGTCCTGG, the sensor-assay potency score (higher = more potent) (LASP1) is reported as 0.21.

TCGTAGAAGACAGATGGTGGGT gave a sensor-assay potency score (higher = more potent) (LASS1) of -0.363.

With TGGAGCAGCATGACCACCGAGT the sensor-assay potency score (higher = more potent) (LASS1) was -1.27.

In the case of TATTTTATATTACTGATCTGGT, the sensor-assay potency score (higher = more potent) (LASP1) is reported as -0.425.

Sequence TTGTAGCGCACCTGACTCTGGA has a sensor-assay potency score (higher = more potent) (LASP1) of -0.666.

TCTCCGTGCTGAGTCCGCGGGC showed a sensor-assay potency score (higher = more potent) (LCN1) of -0.925.

TTCATGTTCAGTGTCATCTTGC gave a sensor-assay potency score (higher = more potent) (LASP1) of 0.197.

Work on TGGTGGCTCAGGGAGCAGCCAC yielded a sensor-assay potency score (higher = more potent) (LCE2C) of -2.45.

TTCTTCTGAAGAACATAGCTGA gave a sensor-assay potency score (higher = more potent) (LARP1B) of 0.273.

TTGAAGAAGAAGTAGAAGGGGA was tested, and the sensor-assay potency score (higher = more potent) (LASS1) was 0.612.

Work on TGTTCTTGGGGTCTCTGCCCAC yielded a sensor-assay potency score (higher = more potent) (LCN1) of -1.02.

Sequence TAGAGGCGGAACCAGAACCAGC has a sensor-assay potency score (higher = more potent) (LASS1) of -1.74.

CTGCAGGGAAACATGGAGCTGG was tested, and the sensor-assay potency score (higher = more potent) (LCE2C) was -1.34.

For TTTTATATTACTGATCTGGTCC, the sensor-assay potency score (higher = more potent) (LASP1) was -0.194.

For TGACACATCCTGAATCTCCTCG, the sensor-assay potency score (higher = more potent) (LCN1) was 1.02.

Work on AGACTGCAGGGAAACATGGAGC yielded a sensor-assay potency score (higher = more potent) (LCE2C) of -2.06.

TCAGGGAGCAGCCACCAGCCCC gave a sensor-assay potency score (higher = more potent) (LCE2C) of -1.78.

TTCACTCTCACAGCAGTCGGGG gave a sensor-assay potency score (higher = more potent) (LCE2C) of -0.831.

TGTCCATGTATAGCGTAGCGTA gave a sensor-assay potency score (higher = more potent) (LASS1) of -1.61.

TATTGTAAGGAAATGATGCTGC showed a sensor-assay potency score (higher = more potent) (LIPA) of 0.625.

In the case of TTGACGTCGTAGACATCTGCAA, the sensor-assay potency score (higher = more potent) (LIPA) is reported as -0.272.

In the case of TAGAAGTCCTTCTTGTTCTCGG, the sensor-assay potency score (higher = more potent) (LONP1) is reported as 0.532.

AATCCTCTGAAGCATCTCCTGC showed a sensor-assay potency score (higher = more potent) (LRDD) of -1.15.

In the case of TACAGGTCCAAGCTCAGCCGGT, the sensor-assay potency score (higher = more potent) (LRDD) is reported as -1.52.

With TAGTCAGATCAGTGTAGTCTTC the sensor-assay potency score (higher = more potent) (LRRC15) was -1.03.

For TTGGAGAGTGACTTGTCGCCTG, the sensor-assay potency score (higher = more potent) (LTA4H) was 0.145.

In the case of TTATCAATAGTCTCCATCAAGT, the sensor-assay potency score (higher = more potent) (LRRC45) is reported as -1.42.

TTGTCCATTGATCACTACTTTT showed a sensor-assay potency score (higher = more potent) (LTA4H) of -1.71.

AATAGTCTCCATCAAGTCGAGG gave a sensor-assay potency score (higher = more potent) (LRRC45) of -1.73.

TTTTTGAGCAAATACACCCAGG was tested, and the sensor-assay potency score (higher = more potent) (LRRC8D) was -0.941.

For TTTGACTTCTTGTCCATTGATC, the sensor-assay potency score (higher = more potent) (LTA4H) was -0.618.

TTCTGTTCCTCTTCTAGCCGGA showed a sensor-assay potency score (higher = more potent) (LSG1) of 0.394.

With TTAACATAACAACAGCTAGGTA the sensor-assay potency score (higher = more potent) (LRRC8D) was -0.589.

TTGTGTATCTGCCTCTTCTGTG was tested, and the sensor-assay potency score (higher = more potent) (LSG1) was -0.396.

TTCATGTGCAATGACATTGGAG was tested, and the sensor-assay potency score (higher = more potent) (LTA4H) was -0.277.

TGTAACTTTGTCTTTCTCCAAG was tested, and the sensor-assay potency score (higher = more potent) (LTA4H) was -0.956.

With TTATGAATGACTAACTTTGTAA the sensor-assay potency score (higher = more potent) (LRRC8D) was -0.367.

TGATTGTTGAACTCTTACCAAC showed a sensor-assay potency score (higher = more potent) (LSG1) of -1.62.

For TTGATGAGAAGAGAGATCCTTC, the sensor-assay potency score (higher = more potent) (LTA4H) was 0.703.

Sequence TAACATAACAACAGCTAGGTAA has a sensor-assay potency score (higher = more potent) (LRRC8D) of -0.029.

TATAGATCAAGTCACTATCTTC was tested, and the sensor-assay potency score (higher = more potent) (LRRC8D) was -0.519.

In the case of TTTGTAAACATTCAGTAGCGGC, the sensor-assay potency score (higher = more potent) (LRRC8D) is reported as -0.948.

Sequence TTGATTGTTGAACTCTTACCAA has a sensor-assay potency score (higher = more potent) (LSG1) of -0.2.

For TAATATTAAGTTTTTCAGCTAC, the sensor-assay potency score (higher = more potent) (LSG1) was -0.362.

TTGTTGAACTCTTACCAACATT showed a sensor-assay potency score (higher = more potent) (LSG1) of -1.39.

With TTCAGCTCAGCTGACATGCTGG the sensor-assay potency score (higher = more potent) (LRRC45) was -0.387.

TTGATTGAGAACATCAACCTTA was tested, and the sensor-assay potency score (higher = more potent) (LTA4H) was 0.904.

TTATCCAGGATTGTCATGCTGG showed a sensor-assay potency score (higher = more potent) (LRRC8D) of -0.286.

Work on TAGCTCCTTAAAGAGCTCCAGT yielded a sensor-assay potency score (higher = more potent) (LSG1) of -1.06.
